Test results: the supplement of paper PMC11732987, “Enantioselective OTUD7B fragment discovery through chemoproteomics screening and high-throughput optimisation” (Communications Chemistry, 2025)

Assays:
Test in all cases: log2 ratio of Biotin-Ahx-Ub-VS probe labelling (fragment/DMSO); higher = less target engagement (more negative = stronger competition), active = hit call of the paper (q ≤ 0.05, log2 ratio ≤ -1)
Conditions in all cases: compound concentration: 200 uM; treatment time: 3 h
USP34 = USP34 (UniProt Q70CQ2)
How it was run: (§1)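 The table lists average log2 ratios of fragment over vehicle, from an unpaired t-test on global-median-normalised Spectronaut label-free quantities. Proteins with ≥2 unique peptides were used. Samples were HEK293T lysate (495 µg) treated in triplicate with fragment at 200 µM or vehicle for 3 h, then with Biotin-Ahx-Ub-VS (0.5 µM final) for 1 h, with labelled DUBs NeutrAvidin-enriched and run by diaPASEF LC-MS/MS.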

USP36 = biological target: T1, USP36 (UniProt Q9P275)
T1 sequence (whole entry): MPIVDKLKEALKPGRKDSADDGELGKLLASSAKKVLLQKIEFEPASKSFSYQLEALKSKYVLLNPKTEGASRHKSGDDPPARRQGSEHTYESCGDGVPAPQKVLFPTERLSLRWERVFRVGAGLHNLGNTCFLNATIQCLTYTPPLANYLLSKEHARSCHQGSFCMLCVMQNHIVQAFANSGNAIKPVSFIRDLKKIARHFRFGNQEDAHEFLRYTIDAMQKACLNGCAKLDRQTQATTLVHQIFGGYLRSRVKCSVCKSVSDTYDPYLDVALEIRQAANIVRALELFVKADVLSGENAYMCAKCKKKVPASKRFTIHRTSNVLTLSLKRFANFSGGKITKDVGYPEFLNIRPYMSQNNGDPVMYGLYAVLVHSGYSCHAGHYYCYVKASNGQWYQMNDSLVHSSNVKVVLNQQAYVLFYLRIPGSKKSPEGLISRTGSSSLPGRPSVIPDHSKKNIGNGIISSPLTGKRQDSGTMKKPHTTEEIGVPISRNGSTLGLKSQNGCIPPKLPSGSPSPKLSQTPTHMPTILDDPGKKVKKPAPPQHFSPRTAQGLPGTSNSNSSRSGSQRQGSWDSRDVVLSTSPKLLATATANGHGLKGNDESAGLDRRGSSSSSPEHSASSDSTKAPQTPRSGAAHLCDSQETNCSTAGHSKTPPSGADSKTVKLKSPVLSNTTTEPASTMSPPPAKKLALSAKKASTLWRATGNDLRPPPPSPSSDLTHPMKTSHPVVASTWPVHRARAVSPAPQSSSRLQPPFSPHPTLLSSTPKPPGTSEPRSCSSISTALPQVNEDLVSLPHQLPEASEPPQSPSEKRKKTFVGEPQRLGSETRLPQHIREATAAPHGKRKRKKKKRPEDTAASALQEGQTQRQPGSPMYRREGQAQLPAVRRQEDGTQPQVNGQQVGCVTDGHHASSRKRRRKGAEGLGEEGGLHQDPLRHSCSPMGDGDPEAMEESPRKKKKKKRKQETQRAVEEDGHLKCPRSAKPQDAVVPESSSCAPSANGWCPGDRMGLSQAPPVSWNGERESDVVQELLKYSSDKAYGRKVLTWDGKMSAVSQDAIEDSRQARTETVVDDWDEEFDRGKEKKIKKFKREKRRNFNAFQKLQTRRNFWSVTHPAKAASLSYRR
How it was run: as §1

USP38 = biological target: T2, USP38 (UniProt Q8NB14)
T2 sequence (whole entry): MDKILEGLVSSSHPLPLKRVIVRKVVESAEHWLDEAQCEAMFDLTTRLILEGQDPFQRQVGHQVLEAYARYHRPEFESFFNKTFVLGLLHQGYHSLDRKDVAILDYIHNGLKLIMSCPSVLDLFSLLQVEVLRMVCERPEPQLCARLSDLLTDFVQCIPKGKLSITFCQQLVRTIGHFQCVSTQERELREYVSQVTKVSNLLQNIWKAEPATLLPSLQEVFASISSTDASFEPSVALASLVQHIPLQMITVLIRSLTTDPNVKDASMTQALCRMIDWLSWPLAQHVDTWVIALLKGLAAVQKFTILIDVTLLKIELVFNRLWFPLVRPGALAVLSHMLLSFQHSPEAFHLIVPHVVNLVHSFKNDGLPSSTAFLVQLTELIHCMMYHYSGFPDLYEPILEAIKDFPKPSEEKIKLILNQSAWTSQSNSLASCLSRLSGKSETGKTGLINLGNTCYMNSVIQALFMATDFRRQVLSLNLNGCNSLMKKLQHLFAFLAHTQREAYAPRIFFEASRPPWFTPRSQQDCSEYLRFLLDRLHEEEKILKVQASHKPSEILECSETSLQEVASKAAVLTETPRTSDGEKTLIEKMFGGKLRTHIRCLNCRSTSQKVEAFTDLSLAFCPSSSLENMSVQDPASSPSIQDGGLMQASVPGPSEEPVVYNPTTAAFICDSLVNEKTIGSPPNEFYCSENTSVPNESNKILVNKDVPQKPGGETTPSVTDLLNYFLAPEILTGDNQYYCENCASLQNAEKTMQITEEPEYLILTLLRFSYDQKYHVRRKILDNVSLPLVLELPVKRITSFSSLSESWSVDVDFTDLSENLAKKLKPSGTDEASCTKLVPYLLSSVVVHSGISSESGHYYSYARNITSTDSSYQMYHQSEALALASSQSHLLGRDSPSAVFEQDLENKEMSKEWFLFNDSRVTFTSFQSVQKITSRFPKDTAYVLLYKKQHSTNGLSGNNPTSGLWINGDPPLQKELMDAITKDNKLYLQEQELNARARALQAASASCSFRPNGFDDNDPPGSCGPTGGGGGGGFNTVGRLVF
How it was run: as §1

USP39 = biological target: T3, USP39 (UniProt Q53GS9)
T3 sequence (whole entry): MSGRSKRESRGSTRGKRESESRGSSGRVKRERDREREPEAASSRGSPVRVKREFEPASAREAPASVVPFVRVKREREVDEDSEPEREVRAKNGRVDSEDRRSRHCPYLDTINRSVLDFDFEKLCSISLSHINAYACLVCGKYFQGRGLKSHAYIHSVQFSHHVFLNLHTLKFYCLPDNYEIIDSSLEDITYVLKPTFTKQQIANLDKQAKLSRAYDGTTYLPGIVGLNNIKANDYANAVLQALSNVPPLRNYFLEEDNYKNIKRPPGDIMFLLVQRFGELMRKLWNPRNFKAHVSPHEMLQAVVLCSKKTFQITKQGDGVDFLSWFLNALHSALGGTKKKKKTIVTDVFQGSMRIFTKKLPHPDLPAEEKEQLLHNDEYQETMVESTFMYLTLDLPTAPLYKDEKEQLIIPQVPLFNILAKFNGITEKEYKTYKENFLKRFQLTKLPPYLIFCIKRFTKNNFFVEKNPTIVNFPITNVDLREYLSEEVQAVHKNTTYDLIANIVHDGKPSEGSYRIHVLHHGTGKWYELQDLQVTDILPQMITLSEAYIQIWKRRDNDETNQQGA
How it was run: as §1

USP4 = biological target: T4, USP4 (UniProt Q13107)
T4 sequence (whole entry): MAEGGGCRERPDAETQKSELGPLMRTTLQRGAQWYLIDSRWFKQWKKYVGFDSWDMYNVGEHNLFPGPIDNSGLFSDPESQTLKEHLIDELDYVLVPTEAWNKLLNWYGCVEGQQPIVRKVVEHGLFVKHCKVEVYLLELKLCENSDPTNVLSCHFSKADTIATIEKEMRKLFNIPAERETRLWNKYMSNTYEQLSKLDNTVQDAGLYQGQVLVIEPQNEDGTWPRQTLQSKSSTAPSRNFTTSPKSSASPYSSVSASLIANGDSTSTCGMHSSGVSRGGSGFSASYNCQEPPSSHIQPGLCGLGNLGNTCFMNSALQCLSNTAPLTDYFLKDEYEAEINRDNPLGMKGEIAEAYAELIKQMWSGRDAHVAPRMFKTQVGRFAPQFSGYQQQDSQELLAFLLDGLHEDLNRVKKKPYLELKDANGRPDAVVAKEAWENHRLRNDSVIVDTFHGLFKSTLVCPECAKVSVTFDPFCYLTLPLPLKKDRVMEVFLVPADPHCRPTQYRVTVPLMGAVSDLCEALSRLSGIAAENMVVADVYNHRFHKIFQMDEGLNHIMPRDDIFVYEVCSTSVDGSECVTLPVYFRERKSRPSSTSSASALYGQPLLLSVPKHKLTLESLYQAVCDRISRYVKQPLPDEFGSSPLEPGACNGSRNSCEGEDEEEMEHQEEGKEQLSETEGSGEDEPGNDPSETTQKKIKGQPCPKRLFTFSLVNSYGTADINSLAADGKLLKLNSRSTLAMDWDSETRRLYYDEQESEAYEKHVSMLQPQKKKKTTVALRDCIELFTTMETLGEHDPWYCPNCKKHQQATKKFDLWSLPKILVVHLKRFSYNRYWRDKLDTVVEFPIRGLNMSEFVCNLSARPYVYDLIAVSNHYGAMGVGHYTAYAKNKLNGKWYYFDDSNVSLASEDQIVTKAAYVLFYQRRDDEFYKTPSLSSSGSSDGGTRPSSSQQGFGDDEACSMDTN
How it was run: as §1

Measured: log2 ratio of Biotin-Ahx-Ub-VS probe labelling

Chain of USP34 (Q70CQ2 whole entry, the tested form may be a part): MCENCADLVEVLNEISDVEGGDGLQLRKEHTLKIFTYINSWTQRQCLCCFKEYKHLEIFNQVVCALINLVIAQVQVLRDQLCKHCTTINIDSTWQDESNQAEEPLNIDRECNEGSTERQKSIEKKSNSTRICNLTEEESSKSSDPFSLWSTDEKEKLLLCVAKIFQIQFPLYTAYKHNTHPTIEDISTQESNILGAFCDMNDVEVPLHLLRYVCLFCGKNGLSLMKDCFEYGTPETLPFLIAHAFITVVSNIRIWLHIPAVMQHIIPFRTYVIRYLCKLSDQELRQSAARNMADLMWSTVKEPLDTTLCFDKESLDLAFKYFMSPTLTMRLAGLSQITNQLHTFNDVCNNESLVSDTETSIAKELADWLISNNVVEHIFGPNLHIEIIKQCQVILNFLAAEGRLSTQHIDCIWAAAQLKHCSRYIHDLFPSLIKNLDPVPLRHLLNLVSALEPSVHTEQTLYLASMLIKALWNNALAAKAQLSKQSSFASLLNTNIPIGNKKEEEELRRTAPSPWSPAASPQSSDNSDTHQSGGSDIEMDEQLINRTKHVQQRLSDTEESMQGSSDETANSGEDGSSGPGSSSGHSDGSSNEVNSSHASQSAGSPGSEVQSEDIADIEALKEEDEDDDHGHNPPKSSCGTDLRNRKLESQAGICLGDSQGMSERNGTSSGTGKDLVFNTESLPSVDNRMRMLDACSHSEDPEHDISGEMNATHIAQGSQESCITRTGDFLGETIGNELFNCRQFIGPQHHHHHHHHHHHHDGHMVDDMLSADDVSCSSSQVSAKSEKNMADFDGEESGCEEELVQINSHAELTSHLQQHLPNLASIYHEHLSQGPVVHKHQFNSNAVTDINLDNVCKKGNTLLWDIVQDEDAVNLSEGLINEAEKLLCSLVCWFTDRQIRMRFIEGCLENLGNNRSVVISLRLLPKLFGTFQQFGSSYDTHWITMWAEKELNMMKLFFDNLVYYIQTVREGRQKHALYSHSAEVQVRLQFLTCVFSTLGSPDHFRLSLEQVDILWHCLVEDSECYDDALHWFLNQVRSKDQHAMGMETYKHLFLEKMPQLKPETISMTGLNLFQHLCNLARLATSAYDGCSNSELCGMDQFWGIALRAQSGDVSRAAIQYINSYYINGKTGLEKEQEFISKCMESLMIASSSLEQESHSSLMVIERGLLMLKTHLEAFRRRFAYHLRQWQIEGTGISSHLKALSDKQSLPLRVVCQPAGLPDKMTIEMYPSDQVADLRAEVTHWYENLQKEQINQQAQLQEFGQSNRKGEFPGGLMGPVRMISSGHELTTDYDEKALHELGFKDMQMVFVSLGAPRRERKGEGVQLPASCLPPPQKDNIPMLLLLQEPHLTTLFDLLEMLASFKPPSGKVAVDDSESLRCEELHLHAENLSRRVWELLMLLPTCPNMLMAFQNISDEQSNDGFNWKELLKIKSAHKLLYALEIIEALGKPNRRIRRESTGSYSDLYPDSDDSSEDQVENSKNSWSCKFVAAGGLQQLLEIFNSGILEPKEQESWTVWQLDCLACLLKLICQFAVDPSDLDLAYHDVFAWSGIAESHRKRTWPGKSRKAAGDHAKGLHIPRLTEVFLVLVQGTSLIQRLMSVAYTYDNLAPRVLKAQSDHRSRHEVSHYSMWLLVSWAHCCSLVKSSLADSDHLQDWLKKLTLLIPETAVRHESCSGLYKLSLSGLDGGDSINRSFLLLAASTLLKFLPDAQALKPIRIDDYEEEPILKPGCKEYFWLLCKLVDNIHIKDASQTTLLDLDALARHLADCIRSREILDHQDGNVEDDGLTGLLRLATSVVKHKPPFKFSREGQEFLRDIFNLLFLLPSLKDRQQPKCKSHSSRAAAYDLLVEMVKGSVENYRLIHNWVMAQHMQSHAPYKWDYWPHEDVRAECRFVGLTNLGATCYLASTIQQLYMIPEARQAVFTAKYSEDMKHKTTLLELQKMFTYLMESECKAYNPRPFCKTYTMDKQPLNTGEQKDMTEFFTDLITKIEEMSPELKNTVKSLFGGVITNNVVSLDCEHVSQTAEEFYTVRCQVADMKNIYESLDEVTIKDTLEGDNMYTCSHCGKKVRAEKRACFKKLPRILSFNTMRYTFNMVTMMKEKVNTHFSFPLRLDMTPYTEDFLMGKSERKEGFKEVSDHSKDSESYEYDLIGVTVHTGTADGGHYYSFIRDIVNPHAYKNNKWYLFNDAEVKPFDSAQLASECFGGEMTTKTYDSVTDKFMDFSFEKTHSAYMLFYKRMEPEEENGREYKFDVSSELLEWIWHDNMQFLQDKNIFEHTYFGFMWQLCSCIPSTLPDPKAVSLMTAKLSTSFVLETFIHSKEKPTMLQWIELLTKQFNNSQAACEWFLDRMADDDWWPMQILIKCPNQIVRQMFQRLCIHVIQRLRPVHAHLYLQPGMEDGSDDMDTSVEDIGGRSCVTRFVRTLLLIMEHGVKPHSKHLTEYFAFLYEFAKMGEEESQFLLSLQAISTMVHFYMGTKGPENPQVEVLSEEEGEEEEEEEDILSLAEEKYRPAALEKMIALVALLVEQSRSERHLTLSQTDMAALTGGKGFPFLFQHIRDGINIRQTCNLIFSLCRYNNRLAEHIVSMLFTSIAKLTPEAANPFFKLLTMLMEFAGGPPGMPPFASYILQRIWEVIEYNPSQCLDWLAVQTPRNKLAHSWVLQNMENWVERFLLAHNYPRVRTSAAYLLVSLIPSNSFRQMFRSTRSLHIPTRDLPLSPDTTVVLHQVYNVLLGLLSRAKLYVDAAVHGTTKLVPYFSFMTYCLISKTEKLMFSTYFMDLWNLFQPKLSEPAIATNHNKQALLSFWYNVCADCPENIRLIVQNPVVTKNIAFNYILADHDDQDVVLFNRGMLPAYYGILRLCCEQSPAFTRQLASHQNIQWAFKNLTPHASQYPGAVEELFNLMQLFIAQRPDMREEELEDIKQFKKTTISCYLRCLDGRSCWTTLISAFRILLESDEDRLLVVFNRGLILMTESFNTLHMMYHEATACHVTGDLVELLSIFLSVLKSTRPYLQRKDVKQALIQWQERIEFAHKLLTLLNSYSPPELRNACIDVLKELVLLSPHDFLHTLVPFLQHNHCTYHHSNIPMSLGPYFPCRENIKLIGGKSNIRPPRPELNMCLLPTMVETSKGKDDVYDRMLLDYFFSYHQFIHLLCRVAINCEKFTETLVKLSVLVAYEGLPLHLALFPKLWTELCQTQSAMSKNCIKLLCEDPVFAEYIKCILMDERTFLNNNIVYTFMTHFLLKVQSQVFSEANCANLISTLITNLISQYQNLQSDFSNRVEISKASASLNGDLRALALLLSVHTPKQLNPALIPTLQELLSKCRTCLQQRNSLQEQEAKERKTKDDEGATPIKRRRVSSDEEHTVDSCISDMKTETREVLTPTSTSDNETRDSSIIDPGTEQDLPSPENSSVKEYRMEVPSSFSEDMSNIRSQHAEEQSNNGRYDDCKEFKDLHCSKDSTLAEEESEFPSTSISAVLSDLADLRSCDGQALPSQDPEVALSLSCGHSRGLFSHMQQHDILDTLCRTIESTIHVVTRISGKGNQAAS

O=C(CCl)N1CC2(CCOCC2)C1
inactive: USP34 -0.0656 | USP36 -0.243 | USP38 0.103 | USP39 0.364 | USP4 -0.0394
